PubChem BioAssay (EPA / NIEHS)
Results filed as inconclusive are left out. Activity calls are given as the source filed them. The calls were made as follows, unless noted: active = hit-call score of the fitted dose curve at least 0.9, where 1 is the maximum; inactive = score below 0.9.

What was measured:
[1] = ATG_NFI_CIS: Attagene CIS-FACTORIAL HepG2 Assay for human Nuclear Factor I (NFI) (AID 2282989); details: HepG2 cis-regulatory reporter, NFI response element transcription; actives raise or lower the signal
Outline: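 HepG2 cells transiently transfected with cis-element-driven multiplexed reporter transcription units, dosed for 24 h. Reporter mRNA quantified by RT-PCR, fluorescent labelling, HpaI digestion and capillary electrophoresis; bidirectional fit versus DMSO baseline.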

[2] = target: Myc proto-oncogene protein (Homo sapiens) (UniProt P01106); assay: ATG_Myc_CIS: Attagene CIS-FACTORIAL HepG2 Assay for human Myelocytomatosis (Myc) Proto-Oncogene Transcription Factor (AID 2282990); details: HepG2, Attagene cis-reporter transcription factor activity; actives raise or lower the signal
Outline: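 Multiplexed cis-reporter transcription in HepG2 cells after 24 h chemical treatment. Reporter mRNA measured by RT-PCR and capillary electrophoresis fluorescence; activity fitted bidirectionally against DMSO control.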

[3] = ATG_NF_kB_CIS: Attagene CIS-FACTORIAL HepG2 Assay for human Nuclear Factor Kappa B (NF-kB) (AID 2282991); details: HepG2 Attagene cis-factorial NF-kB reporter mRNA; actives raise or lower the signal
Outline: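 After 24 h compound incubation, transfected HepG2 cells yield total RNA; reporter cDNA is PCR-amplified, end-labelled with 6-FAM, HpaI-digested and analysed on a genetic analyser. Endogenous factor activity, DMSO-referenced bidirectional fit.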

[4] = ATG_NRF2_ARE_CIS: Attagene CIS-FACTORIAL HepG2 Assay for human Nuclear Factor Erythroid 2 Related Factor 2 (NFR2) response to Antioxidant Response Elements (ARE) (AID 2282992); details: HepG2 Attagene ARE/NRF2 reporter, transcription factor activity; actives raise or lower the signal
Outline: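 Endogenous transcription factor activity read out as reporter transcript levels (RT-PCR plus capillary electrophoresis, fluorescence) in transiently transfected HepG2 cells. Measured at 24 h after dosing; gain or loss of signal fitted versus DMSO.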

[5] = ATG_Oct_MLP_CIS: Attagene CIS-FACTORIAL HepG2 Assay for human Octamer-Binding Transcription Factor (Oct) (AID 2282993); details: HepG2 Attagene cis-factorial Oct reporter, mRNA; actives raise or lower the signal
Outline: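 HepG2 cells transiently transfected with cis-promoter-driven multiplexed reporter transcription units, dosed for 24 h. Reporter mRNA quantified by RT-PCR, fluorescent labelling, HpaI digestion and capillary electrophoresis; bidirectional fits versus DMSO baseline.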

[6] = target: Peroxisome proliferator-activated receptor gamma (Homo sapiens) (UniProt P37231); assay: ATG_PPARg_TRANS: Attagene TRANS-FACTORIAL HepG2 Assay for human Peroxisome Proliferator-activated Receptor-gamma (PPARg) (AID 2283007; active = hit-call score of the fitted dose curve at least 0.9, where 1 is the maximum)
Outline: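 Liver-derived HepG2 cells expressing an exogenous NR-Gal4 chimera alongside GAL4-UAS reporter genes; 24 h exposure. Fluorescence of reporter RT-PCR products, separated by capillary electrophoresis, gives mRNA induction relative to DMSO.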

[7] = target: Nuclear receptor subfamily 1 group I member 2 (Homo sapiens) (UniProt O75469); assay: ATG_PXR_TRANS: Attagene TRANS-FACTORIAL HepG2 Assay for human Pregnane X Receptor (PXR) (AID 2283008; active = hit-call score of the fitted dose curve at least 0.9, where 1 is the maximum)
Outline: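 Transactivation by exogenous PXR–GAL4 fusion measured as reporter transcript induction after 24 h compound treatment of transfected human HepG2 cells. Read-out via RT-PCR and capillary electrophoresis of labelled fragments, fitted upward relative to DMSO.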

[8] = target: human Retinoic Acid Receptor gamma (RARg), RARG (gene 5916) (UniProt P13631); assay: ATG_RARg_TRANS: Attagene TRANS-FACTORIAL HepG2 Assay for human Retinoic Acid Receptor gamma (RARg) (AID 2283009; active = hit-call score of the fitted dose curve at least 0.9, where 1 is the maximum)
Outline: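 Gain-of-signal relative to DMSO is reported from fluorescent capillary electrophoresis of RT-PCR reporter products. These came from HepG2 cells expressing transfected RARg-GAL4 chimeras with UAS reporters, harvested 24 h after dosing.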

[9] = target: human Peroxisome Proliferator-activated Receptor delta (PPARd), PPARD (gene 5467) (UniProt Q03181); assay: ATG_PPARd_TRANS: Attagene TRANS-FACTORIAL HepG2 Assay for human Peroxisome Proliferator-activated Receptor delta (PPARd) (AID 2283002; active = hit-call score of the fitted dose curve at least 0.9, where 1 is the maximum)
Outline: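 Multiplexed trans-activation format: HepG2 liver cells expressing exogenous NR-Gal4 chimeras and GAL4-UAS reporters were exposed for 24 h. Reporter mRNA was detected by RT-PCR with capillary electrophoresis fluorescence; activity fitted as gain of signal relative to DMSO.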

[10] = target: Cellular tumor antigen p53 (Homo sapiens) (UniProt P04637); assay: ATG_p53_CIS: Attagene CIS-FACTORIAL HepG2 Assay for human p53 Transcription Factor (AID 2282994); details: HepG2 p53 cis-element reporter, Attagene mRNA; actives raise or lower the signal
Outline: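 Endogenous p53 activity read in transiently transfected HepG2 from a cis-element-driven reporter transcript after 24 h exposure. RNA reverse-transcribed, PCR-amplified, fluorescently labelled and sized by capillary electrophoresis; gain or loss fitted against DMSO baseline.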

[11] = target: human Peroxisome Proliferator-activated Receptor alpha (PPARa), PPARA (gene 5465) (UniProt Q07869); assay: ATG_PPARa_TRANS: Attagene TRANS-FACTORIAL HepG2 Assay for human Peroxisome Proliferator-activated Receptor alpha (PPARa) (AID 2283001; active = hit-call score of the fitted dose curve at least 0.9, where 1 is the maximum)
Outline: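 Exposure: 24 h, transiently transfected HepG2 cells. Endpoint: GAL4-UAS reporter mRNA, RT-PCR with capillary electrophoresis fluorescence. Baseline: DMSO; increases fitted.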

[12] = target: Retinoic acid receptor alpha (Homo sapiens) (UniProt P10276); assay: ATG_RARa_TRANS: Attagene TRANS-FACTORIAL HepG2 Assay for human Retinoic Acid Receptor alpha (RARa) (AID 2283005; active = hit-call score of the fitted dose curve at least 0.9, where 1 is the maximum)
Outline: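 HepG2 cells transiently transfected with multiple reporter units expressing chimeric RARα-GAL4 fusion, with GAL4-UAS-driven reporters. After 24 h compound exposure, reporter mRNA induction quantified by RT-PCR and capillary electrophoresis with fluorescent labeling; gain-of-signal fitted relative to DMSO control.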

[13] = target: human Retinoic Acid Receptor beta (RARb), RARB (gene 5915) (UniProt P10826); assay: ATG_RARb_TRANS: Attagene TRANS-FACTORIAL HepG2 Assay for human Retinoic Acid Receptor beta (AID 2283004; active = hit-call score of the fitted dose curve at least 0.9, where 1 is the maximum)
Outline: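 Induction of reporter mRNA from a chimeric RARb-Gal4 construct was measured by RT-PCR, FAM labelling, HpaI digestion and capillary electrophoresis. Measurements followed 24 h compound treatment of transiently transfected human HepG2 liver cells, with DMSO as baseline.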

[14] = target: human RAR-related Orphan Receptor beta (RORb), RORB (gene 6096) (UniProt Q92753); assay: ATG_RORb_TRANS: Attagene TRANS-FACTORIAL HepG2 Assay for human RAR-related Orphan Receptor beta (RORb) (AID 2283010; active = hit-call score of the fitted dose curve at least 0.9, where 1 is the maximum)
Outline: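 Multiplexed transcription-factor reporter assay: HepG2 cells transiently carrying NR-Gal4/GAL4-UAS constructs, 24 h treatment, mRNA quantified by RT-PCR plus capillary electrophoresis fluorescence; activity scored as induction over DMSO.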

[15] = BSK_3C_TissueFactor: BioMAP Diversity Plus: 3C Assay for Tissue Factor Biomarker Activity (AID 2282997); details: BioMAP 3C HUVEC, tissue factor biomarker readout; actives raise or lower the signal
Outline: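 Tissue factor on primary human umbilical vein endothelium was read by ELISA 24 h after dosing, gain or loss relative to DMSO. Cytotoxicity ran alongside via SRB (0.1%, TCA-fixed, 560 nm).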

[16] = BSK_3C_uPAR: BioMAP Diversity Plus: 3C Assay for Urokinase-type plasminogen activator receptor (uPAR) Biomarker Activity (AID 2282998); details: BioMAP 3C HUVEC, uPAR biomarker ELISA; actives raise or lower the signal
Outline: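 Human umbilical vein endothelial primary cells were exposed to test chemical for 24 h. Cell-surface uPAR was then quantified by ELISA, and responses were fitted bidirectionally against DMSO as negative control and baseline.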

[17] = BSK_3C_VCAM1: BioMAP Diversity Plus: 3C Assay for Vascular cell adhesion molecule 1 (VCAM1) Biomarker Activity (AID 2282999); details: BioMAP 3C HUVEC, VCAM1 ELISA, cytokine-stimulated; actives raise or lower the signal
Outline: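 Vascular primary endothelium (human umbilical vein) was exposed to chemicals and assayed 24 h later. VCAM-1 levels came from ELISA, with DMSO serving as baseline for bidirectional fitting.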

[18] = BSK_4H_Eotaxin3: BioMAP Diversity Plus: 4H Assay for Eotaxin 3 Biomarker Activity (AID 2283000); details: primary human endothelial cells (HUVEC); actives raise or lower the signal
Outline: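 Human umbilical vein endothelial cells (BSK_4H system) dosed with test chemical; Eotaxin-3 (CCL26) measured by ELISA 24 h after dosing. Bidirectional curve fitting relative to DMSO negative control as baseline.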

[19] = read-out: Intercellular Adhesion Molecule 1 (ICAM1), ICAM1 (gene 3383); assay: BSK_3C_ICAM1: BioMAP Diversity Plus: 3C Assay for Intercellular Adhesion Molecule 1 (ICAM1) Biomarker Activity (AID 2283003); details: primary human endothelial cells (HUVEC); actives raise or lower the signal
Outline: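 Using DMSO as baseline, bidirectional curve fitting was applied to ICAM-1 ELISA signals from HUVEC in the 3C system, measured 24 h after compound addition.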

Measured: AC50

human RAR-related Orphan Receptor beta (RORb), RORB (gene 6096), sequence (Q92753 whole entry, looked up, the tested form may be a part): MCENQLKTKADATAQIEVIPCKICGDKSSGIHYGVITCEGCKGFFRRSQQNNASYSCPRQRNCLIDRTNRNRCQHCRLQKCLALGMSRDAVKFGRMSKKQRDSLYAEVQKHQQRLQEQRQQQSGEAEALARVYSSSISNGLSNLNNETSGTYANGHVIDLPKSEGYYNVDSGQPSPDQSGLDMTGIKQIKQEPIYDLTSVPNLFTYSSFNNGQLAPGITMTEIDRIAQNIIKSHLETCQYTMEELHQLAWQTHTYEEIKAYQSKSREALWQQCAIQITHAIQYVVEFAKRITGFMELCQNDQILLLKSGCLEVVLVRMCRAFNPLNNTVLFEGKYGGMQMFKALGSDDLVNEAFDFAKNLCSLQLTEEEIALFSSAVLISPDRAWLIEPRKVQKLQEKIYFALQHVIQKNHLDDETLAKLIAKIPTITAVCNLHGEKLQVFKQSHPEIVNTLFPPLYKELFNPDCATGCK
human Peroxisome Proliferator-activated Receptor delta (PPARd), PPARD (gene 5467), sequence (Q03181 whole entry, looked up, the tested form may be a part): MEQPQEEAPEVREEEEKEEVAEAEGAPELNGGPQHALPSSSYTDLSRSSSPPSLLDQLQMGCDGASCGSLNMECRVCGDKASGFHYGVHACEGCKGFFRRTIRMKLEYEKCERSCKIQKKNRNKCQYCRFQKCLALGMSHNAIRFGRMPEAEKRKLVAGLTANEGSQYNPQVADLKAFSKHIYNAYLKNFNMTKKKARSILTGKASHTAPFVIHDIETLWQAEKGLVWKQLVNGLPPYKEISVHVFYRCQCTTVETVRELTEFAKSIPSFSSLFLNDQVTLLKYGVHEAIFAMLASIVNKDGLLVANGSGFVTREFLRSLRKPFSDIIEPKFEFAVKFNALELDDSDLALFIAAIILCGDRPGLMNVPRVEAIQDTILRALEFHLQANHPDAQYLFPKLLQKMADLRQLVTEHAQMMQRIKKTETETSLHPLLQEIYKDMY
human Peroxisome Proliferator-activated Receptor alpha (PPARa), PPARA (gene 5465), sequence (Q07869 whole entry, looked up, the tested form may be a part): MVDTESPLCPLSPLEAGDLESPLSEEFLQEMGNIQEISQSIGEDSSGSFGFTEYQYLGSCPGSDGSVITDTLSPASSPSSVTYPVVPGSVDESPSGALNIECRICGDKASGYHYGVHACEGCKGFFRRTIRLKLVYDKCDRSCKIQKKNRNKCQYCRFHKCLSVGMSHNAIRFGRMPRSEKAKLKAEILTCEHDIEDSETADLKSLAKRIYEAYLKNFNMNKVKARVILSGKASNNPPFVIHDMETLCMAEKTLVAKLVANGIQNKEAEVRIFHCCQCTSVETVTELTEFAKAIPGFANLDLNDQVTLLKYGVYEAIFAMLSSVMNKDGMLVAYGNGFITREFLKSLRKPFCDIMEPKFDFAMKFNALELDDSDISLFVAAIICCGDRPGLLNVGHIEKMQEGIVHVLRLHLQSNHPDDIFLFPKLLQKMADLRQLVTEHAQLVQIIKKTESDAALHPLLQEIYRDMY
Myc proto-oncogene protein (Homo sapiens), sequence (P01106 whole entry, looked up): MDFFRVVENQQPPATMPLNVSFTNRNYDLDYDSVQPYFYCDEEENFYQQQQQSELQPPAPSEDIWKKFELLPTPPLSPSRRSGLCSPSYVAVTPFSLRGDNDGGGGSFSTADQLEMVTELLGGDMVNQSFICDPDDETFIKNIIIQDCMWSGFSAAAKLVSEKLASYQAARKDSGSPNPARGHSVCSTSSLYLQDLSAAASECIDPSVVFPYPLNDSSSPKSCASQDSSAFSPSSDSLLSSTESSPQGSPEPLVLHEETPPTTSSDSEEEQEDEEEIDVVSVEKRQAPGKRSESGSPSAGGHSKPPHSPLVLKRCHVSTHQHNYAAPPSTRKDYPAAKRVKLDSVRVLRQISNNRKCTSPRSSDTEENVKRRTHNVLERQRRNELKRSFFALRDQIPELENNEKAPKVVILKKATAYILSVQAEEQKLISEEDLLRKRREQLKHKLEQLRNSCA
human Retinoic Acid Receptor gamma (RARg), RARG (gene 5916), sequence (P13631 whole entry, looked up, the tested form may be a part): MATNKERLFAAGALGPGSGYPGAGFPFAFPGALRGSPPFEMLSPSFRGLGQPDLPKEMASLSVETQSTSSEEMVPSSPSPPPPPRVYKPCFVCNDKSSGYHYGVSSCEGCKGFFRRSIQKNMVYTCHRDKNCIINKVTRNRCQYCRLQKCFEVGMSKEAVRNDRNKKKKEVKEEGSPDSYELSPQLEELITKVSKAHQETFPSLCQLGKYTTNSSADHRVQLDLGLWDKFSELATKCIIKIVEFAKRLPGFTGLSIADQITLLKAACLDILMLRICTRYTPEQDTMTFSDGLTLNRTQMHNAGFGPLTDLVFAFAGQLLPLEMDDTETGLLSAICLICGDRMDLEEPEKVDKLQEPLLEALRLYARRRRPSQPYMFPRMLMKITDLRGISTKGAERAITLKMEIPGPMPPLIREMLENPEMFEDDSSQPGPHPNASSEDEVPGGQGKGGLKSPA
Peroxisome proliferator-activated receptor gamma (Homo sapiens), sequence (P37231 whole entry, looked up, the tested form may be a part): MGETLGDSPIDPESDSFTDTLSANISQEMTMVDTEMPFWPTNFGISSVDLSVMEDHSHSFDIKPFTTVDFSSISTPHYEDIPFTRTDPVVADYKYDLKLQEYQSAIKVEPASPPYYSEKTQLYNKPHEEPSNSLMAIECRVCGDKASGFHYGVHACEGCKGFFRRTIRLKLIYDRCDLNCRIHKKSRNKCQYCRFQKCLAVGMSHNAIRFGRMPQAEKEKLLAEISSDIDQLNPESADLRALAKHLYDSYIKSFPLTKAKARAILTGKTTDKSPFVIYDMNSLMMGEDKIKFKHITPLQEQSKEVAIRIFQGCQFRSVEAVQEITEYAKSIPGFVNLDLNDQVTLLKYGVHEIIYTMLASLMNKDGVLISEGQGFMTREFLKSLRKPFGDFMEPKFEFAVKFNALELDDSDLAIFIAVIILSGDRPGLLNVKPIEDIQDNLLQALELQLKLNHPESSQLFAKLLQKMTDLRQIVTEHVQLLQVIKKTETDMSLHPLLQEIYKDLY
Cellular tumor antigen p53 (Homo sapiens), sequence (P04637 whole entry, looked up): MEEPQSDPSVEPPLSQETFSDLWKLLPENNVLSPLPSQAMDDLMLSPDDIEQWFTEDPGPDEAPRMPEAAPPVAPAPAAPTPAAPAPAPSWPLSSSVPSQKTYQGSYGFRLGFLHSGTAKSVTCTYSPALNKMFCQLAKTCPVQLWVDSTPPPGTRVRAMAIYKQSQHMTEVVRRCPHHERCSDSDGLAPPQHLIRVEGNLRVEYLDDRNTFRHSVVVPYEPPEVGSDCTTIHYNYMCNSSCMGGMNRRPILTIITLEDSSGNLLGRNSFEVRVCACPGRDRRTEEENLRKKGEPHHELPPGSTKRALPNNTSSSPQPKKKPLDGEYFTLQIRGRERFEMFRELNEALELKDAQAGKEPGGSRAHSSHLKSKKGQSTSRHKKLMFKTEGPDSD
Retinoic acid receptor alpha (Homo sapiens), sequence (P10276 whole entry, looked up, the tested form may be a part): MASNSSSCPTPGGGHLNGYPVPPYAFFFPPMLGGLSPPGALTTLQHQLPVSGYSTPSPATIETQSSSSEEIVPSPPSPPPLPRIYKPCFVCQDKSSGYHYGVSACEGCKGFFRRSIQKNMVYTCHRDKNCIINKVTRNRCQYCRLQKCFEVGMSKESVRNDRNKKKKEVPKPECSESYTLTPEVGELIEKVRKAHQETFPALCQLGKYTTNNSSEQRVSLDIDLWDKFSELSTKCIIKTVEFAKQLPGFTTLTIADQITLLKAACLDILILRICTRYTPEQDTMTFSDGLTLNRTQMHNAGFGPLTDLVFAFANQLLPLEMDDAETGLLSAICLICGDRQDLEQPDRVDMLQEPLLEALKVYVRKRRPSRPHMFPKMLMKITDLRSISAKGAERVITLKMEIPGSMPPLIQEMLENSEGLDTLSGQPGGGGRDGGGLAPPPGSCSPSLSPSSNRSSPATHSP
human Retinoic Acid Receptor beta (RARb), RARB (gene 5915), sequence (P10826 whole entry, looked up, the tested form may be a part): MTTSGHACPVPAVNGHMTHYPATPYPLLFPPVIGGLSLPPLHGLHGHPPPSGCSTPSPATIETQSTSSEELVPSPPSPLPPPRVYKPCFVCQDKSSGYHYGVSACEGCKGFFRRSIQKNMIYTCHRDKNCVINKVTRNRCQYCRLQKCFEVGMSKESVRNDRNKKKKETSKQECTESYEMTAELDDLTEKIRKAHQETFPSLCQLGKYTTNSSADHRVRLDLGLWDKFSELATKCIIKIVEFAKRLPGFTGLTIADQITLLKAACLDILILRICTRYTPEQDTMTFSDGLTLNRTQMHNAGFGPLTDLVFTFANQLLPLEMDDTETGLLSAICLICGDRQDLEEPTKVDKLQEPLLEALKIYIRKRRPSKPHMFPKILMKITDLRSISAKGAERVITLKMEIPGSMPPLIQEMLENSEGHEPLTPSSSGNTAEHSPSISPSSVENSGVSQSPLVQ
Nuclear receptor subfamily 1 group I member 2 (Homo sapiens), sequence (O75469 whole entry, looked up, the tested form may be a part): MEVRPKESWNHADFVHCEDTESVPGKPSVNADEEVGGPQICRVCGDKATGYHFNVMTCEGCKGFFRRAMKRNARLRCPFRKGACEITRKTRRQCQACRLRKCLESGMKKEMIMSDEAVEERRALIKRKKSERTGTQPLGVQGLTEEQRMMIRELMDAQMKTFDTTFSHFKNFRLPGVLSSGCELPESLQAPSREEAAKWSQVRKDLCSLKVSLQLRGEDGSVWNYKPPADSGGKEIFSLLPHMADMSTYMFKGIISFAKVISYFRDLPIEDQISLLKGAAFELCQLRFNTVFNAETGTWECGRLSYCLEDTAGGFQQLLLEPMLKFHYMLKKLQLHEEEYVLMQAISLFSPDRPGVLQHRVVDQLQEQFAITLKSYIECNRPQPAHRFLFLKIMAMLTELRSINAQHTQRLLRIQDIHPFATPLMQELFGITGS

c1ccc(CN(Cc2ccccc2)Cc2ccccc2)cc1
inactive: [1] | [2] | [3] | [5] | [6] | [7] | [8]
active: [4] 100 µM

Oc1ccc2cc(SSc3ccc4cc(O)ccc4c3)ccc2c1
active: [1] 34.1 µM | [4] 8.28 µM | [5] 39.9 µM | [6] 5.56 µM
inactive: [2] | [3] | [9]

CC[N+](C)(CC)CC
inactive: [1] | [2] | [4] | [5] | [10] | [11] | [12] | [6] | [7] | [8]

O=[N+]([O-])c1ccc(O)cc1C(F)(F)F
active: [1] 69.4 µM | [4] 52.8 µM | [5] 55.2 µM | [6] 38.7 µM
inactive: [2] | [10] | [11] | [9] | [13] | [12] | [8] | [14]

Cc1ncc([N+](=O)[O-])n1CCO
inactive: [1] | [2] | [4] | [5] | [10] | [11] | [9] | [13] | [7] | [14]

CCCCCCC(C)Nc1ccc(Nc2ccccc2)cc1 (configuration not stated)
active: [4] 24.1 µM | [6] 11.7 µM | [7] 1.53 µM
inactive: [1] | [2] | [3] | [5] | [9]

CCC(C)c1cc([N+](=O)[O-])cc([N+](=O)[O-])c1OC(=O)OC(C)C (configuration not stated)
active: [1] 24.5 µM | [4] 5.1 µM | [10] 25 µM | [15] 9.93 µM | [16] 11.3 µM | [17] 19.4 µM | [18] 8.5 µM | [19] 29.1 µM | [6] 0.774 µM
inactive: [2] | [5] | [11] | [9] | [13] | [12] | [8] | [14]

Nc1ccc(NCCO)c([N+](=O)[O-])c1
active: [4] 24.1 µM
inactive: [1] | [2] | [5] | [10] | [11] | [9] | [6] | [7] | [8]
